± gives the standard deviation of the averaged measurements. The full ranking holds about 1,600 compounds; the median of “mitochondrial oxygen consumption rate normalised to cell number, Z score over the library” is about 0.065, and the lowest 2% start at about -2.2. This is one part of a sample in which the lowest values are shown more often than they occur.
Each molecule was assayed on FaDu (assay: mitochondrial oxygen consumption rate normalised to cell number, Z score over the library; higher = higher oxygen consumption (negative = OCR reduction)). Conditions: treatment time 24 h; assay medium: 5 mM galactose, 5 mM pyruvate, 4 mM glutamine; 10 µM.
Method: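 Primary screen: FaDu cells were incubated 24 h with Pharmakon 1600 / TDI oncology set compounds at 2 or 10 uM. Mitochondrial-specific OCR (basal minus 2 uM antimycin A) was measured on a Seahorse XF96 in assay medium with 5 mM galactose, 5 mM pyruvate and 4 mM glutamine, then corrected for Hoechst cell number and expressed as a Z score […]. Compounds that cut cell number by >66% were excluded. Two repeats.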

Q: Which “mitochondrial oxygen consumption rate normalised” value does the source give for `S=C=NCc1ccccc1` here?
A: Its value is -4.7 ± 0.66.

Q: For `CN1CCN(C(=O)O[C@H]2c3nccnc3C(=O)N2c2ccc(Cl)cn2)CC1`, which “mitochondrial oxygen consumption rate normalised” value is on record?
A: Its value is -0.823 ± 0.029.

Q: How did the “mitochondrial oxygen consumption rate normalised” value turn out when `CN(C)C(=S)SSC(=S)N(C)C` was run?
A: Its value is 0.578 ± 0.018.

Q: With `CC(=O)Oc1ccc(Cl)c2cccnc12` as the molecule, how does the “mitochondrial oxygen consumption rate normalised” value read?
A: The value was -3.19 ± 0.57.

Q: Which “mitochondrial oxygen consumption rate normalised” value does the source give for `CCNC1(c2cccs2)CCCCC1=O` (stereo unspecified) here?
A: Its value is -0.924 ± 0.92.

Q: `CNC(C)C(O)c1ccccc1` (stereo unspecified) was tested. Which “mitochondrial oxygen consumption rate normalised” value did it give?
A: The value was 0.176 ± 0.34.

Q: With `CN(C)C(=O)Oc1cccc([N+](C)(C)C)c1` as the molecule, how does the “mitochondrial oxygen consumption rate normalised” value read?
A: Its value is 0.321 ± 1.4.

Q: How did the “mitochondrial oxygen consumption rate normalised” value turn out when `C1CCc2nnnn2CC1` was run?
A: The value was -0.625 ± 0.34.

Q: Which “mitochondrial oxygen consumption rate normalised” value does the source give for `O=c1[nH]c(=O)n(Cl)c(=O)n1Cl` here?
A: The value was 0.623 ± 1.2.

Q: How did the “mitochondrial oxygen consumption rate normalised” value turn out when `O=c1[nH]c2ccccc2n1C1CCN(CCCC(c2ccc(F)cc2)c2ccc(F)cc2)CC1` was run?
A: The value was -2.35 ± 0.37.

Q: `O=c1[nH]c2ccccc2n1CCCN1CCC(n2c(=O)[nH]c3cc(Cl)ccc32)CC1` was tested. Which “mitochondrial oxygen consumption rate normalised” value did it give?
A: The value was -0.0948 ± 0.24.

Q: For `Nc1ccc([As](=O)(O)O)cc1`, which “mitochondrial oxygen consumption rate normalised” value is on record?
A: The value was 0.928 ± 0.83.

Q: Which “mitochondrial oxygen consumption rate normalised” value does the source give for `N.N.[Cl][Pt][Cl]` [Cisplatin] here?
A: The value was -0.167 ± 0.0067.

Q: How did the “mitochondrial oxygen consumption rate normalised” value turn out when `N.N.[Cl][Pt][Cl]` was run?
A: The value was 0.355 ± 0.5.

Q: For `COc1cc([C@@H]2c3cc4c(cc3[C@H](O)[C@H]3COC(=O)[C@H]23)OCO4)cc(OC)c1OC`, which “mitochondrial oxygen consumption rate normalised” value is on record?
A: Its value is -0.645 ± 0.1.

Q: Which “mitochondrial oxygen consumption rate normalised” value does the source give for `CCC1(CC)C(=O)C=CNC1=O` here?
A: The value was 0.538 ± 1.2.

Q: `CC[C@H]1CN2CCc3cc(OC)c(OC)cc3[C@@H]2C[C@@H]1C[C@H]1NCCc2cc(OC)c(OC)cc21` was tested. Which “mitochondrial oxygen consumption rate normalised” value did it give?
A: Its value is -5.13 ± 0.2.

Q: How did the “mitochondrial oxygen consumption rate normalised” value turn out when `CCOC(=O)NC(=S)Nc1ccccc1NC(=S)NC(=O)OCC` was run?
A: Its value is -0.249 ± 0.0062.

Q: For `NCc1cccnc1`, which “mitochondrial oxygen consumption rate normalised” value is on record?
A: The value was 0.0684 ± 1.5.

Q: For `CC(=O)NC1CCSC1=O` (stereo unspecified), which “mitochondrial oxygen consumption rate normalised” value is on record?
A: Its value is 0.219 ± 0.66.

Q: Which “mitochondrial oxygen consumption rate normalised” value does the source give for `COC(C)(C)CCC[C@H](C)C/C=C/C(C)=C/C(=O)OC(C)C` here?
A: Its value is 0.396 ± 0.11.

Source: the supplement of paper PMC4962491
